Measured values reported in PubChem BioAssay AID504332 (National Center for Advancing Translational Sciences (NCATS), 2011).
About 31,000 (8.9%) of roughly 350,000 compounds were called active. About 15% were inconclusive and are not listed. The sample holds actives, similar compounds and a random draw of the others, so the mix is not that of the screen. A number with no mark means an inactive call. The call rests on the fitted dose curve; in most records, active means well fitted inhibition curve with a large enough effect; inconclusive means small, poorly fitted or top-dose-only effect; inactive means no such curve, though single readings can be large or run the other way.

biological target: Histone-lysine N-methyltransferase EHMT2 (Homo sapiens) (UniProt Q96KQ7); assay: qHTS Assay for Inhibitors of Histone Lysine Methyltransferase G9a; settings: G9a H3K9 monomethylation, AlphaScreen, 2 h; series mostly up to 59 µM; activity, negative = inhibition: at the top concentration; further: nearly all actives have a fitted effect of over 75% in size
Outline: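 G9a (20 nM) was preincubated 15 min with compound, then reacted 2 h at room temperature with 500 nM biotin-H3K9 peptide and 20 µM SAM. Monomethyl-H3K9 detected by AlphaScreen using anti-H3K9me1 antibody.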
On the % scale 0 is the no-effect control and ±100 the full control effect; potency means the concentration at half of the fitted maximal effect.

Sequence of Histone-lysine N-methyltransferase EHMT2 (Homo sapiens) (Q96KQ7 913-1193 limits assumed): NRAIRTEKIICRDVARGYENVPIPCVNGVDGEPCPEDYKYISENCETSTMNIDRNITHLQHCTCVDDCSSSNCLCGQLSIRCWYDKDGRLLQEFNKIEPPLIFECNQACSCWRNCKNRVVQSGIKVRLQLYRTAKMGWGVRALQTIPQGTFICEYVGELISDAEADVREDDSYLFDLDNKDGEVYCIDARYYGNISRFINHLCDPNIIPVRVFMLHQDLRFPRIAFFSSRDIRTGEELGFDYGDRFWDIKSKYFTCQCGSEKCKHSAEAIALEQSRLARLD

Row | SMILES | activity, negative = inhibition | Potency
1 | COc1ccc(-n2cc(-c3ccccc3)c3c(=S)nc[nH]c32)cc1 | 20.3% [at 102 µM] | 
2 | CC(C)CC(=O)Nc1cc(C(F)(F)F)ccc1N1CCOCC1 | -30.9% | 
3 | N#Cc1cccc(CN2CCC(=O)N(CCO)CC2)c1 | -5.64% [at 102 µM] | 
4 | COc1cccc(/C=C2\SC(=N)N(c3ccc(F)cc3)C2=O)c1 | 10.2% | 
5 | CCOc1ccc(Nc2ncnc3scc(-c4ccc(OC)cc4)c23)cc1 | 2.22% [at 12.7 µM] | 
6 | CCN(CC)c1ccc(NC(=O)CCc2nnc3ccc(N4CCCCC4)nn23)c(C)c1 |  | 44.7 µM (active)
7 | COc1ccccc1C(=O)NN1C(=O)C2C3C=CC(O3)C2C1=O (stereo not drawn) |  | 35.5 µM (active)
8 | Cc1cc(NS(=O)(=O)c2ccc(NC(=O)C(C)Oc3cccc(C)c3C)cc2)nc(C)n1 (stereo not drawn) | 53.2% [at 102 µM] | 
9 | NC(=O)C1CCN(C(=O)c2ccc3c(=O)n(Cc4cccc(Br)c4)c(=S)[nH]c3c2)CC1 |  | 39.8 µM (active)
10 | COc1ccc(CN2C(=O)C(C)S/C2=N/N=C/c2ccco2)cc1 (stereo not drawn) |  | 50.1 µM (active)
11 | COc1ccc2[nH]cc(/C=C(/C#N)S(=O)(=O)c3ccccc3)c2c1 | -5.58% [at 102 µM] | 
12 | Cc1ccccc1CN1CCC(C(=O)Nc2ccc(Oc3cccnc3)cc2)CC1 | 0.879% | 
13 | COc1ccccc1N1CCN(CC(=O)NC(=O)NCc2ccco2)CC1 | 6.46% [at 102 µM] | 
14 | Cc1ccc(S(=O)(=O)NNC(=O)/C=C/c2cccc(F)c2)cc1 | 10.6% [at 102 µM] | 
15 | COc1cc(C(=O)N(Cc2ccc(C(C)C)cc2)C2CCS(=O)(=O)C2)cc(OC)c1OC (stereo not drawn) | 2.53% | 
16 | Cc1ccc(OCC(=O)Nc2ccccc2C(=O)NC2CC2)cc1C | 35% [at 102 µM] | 
17 | Cc1cccc(NC(=O)c2nnn(CC(=O)Nc3ccc(C(C)C)cc3)c2N)c1C | 8.78% | 
18 | CCC1C/C(=C/c2cccs2)C(=O)/C(=C/c2cccs2)C1 (stereo not drawn) |  | 39.8 µM (active)
19 | CC[n+]1c(C)n(-c2ccccc2)c2ccc(NC(C)=O)cc21 |  | 14.1 µM (active)
20 | CCCC[C@H]1C(=O)N(c2ccccc2)N(c2ccc(O)cc2)C1=O |  | 7.94 µM (active)
21 | COc1ccc(-c2noc(CCCC(=O)NC3CCCC3)n2)cc1OC |  | 79.4 µM (active)
22 | Cc1cc2nc(NC(=O)c3ccc(S(=O)(=O)N4CCOCC4)cc3)sc2cc1C | -1.89% | 
23 | COc1cc(OC)c(NC(=O)c2nc(-c3ccncc3)no2)cc1Cl | 6.69% | 
24 | O=S(=O)(c1ccc(C2CCCCC2)cc1)N1CCN(c2ccc(Cl)c(Cl)c2)CC1 | 7.66% | 
25 | COc1ccc(NC(=O)CSc2nccn2Cc2ccc3c(c2)OCO3)cc1 | -12.2% | 

Row | SMILES | activity, negative = inhibition | Potency
26 | CCCCc1ccc(NC(=S)NCCCN2CCOCC2)cc1 | 31.4% [at 12.7 µM] | 
27 | Cc1ccc(OCCNC(=O)CN2C(=O)NC3(CCCC3)C2=O)cc1 | 19.1% [at 2.33 µM] | 
28 | O=C(Cc1ccccc1)NNC1CC(=O)N(c2ccc(Br)cc2)C1=O (stereo not drawn) | 17.2% | 
29 | N#Cc1ccc(C2=CC(=O)C[C@H](c3ccc(Cl)cc3)C2)cc1 | -28.8% [at 0.501 µM] | 
30 | CC(C(=O)NC1CCCC1)N1CCN(S(=O)(=O)c2ccccc2Cl)CC1 (stereo not drawn) | 1.28% [at 0.501 µM] | 
31 | COC(=O)c1c(NC(=O)c2cccs2)sc2c1CCCC2 | -19.4% | 
32 | CCOC(=O)C1CCN(C(=O)COC(=O)C2CCN(S(=O)(=O)c3ccc4c(c3)OCCO4)CC2)CC1 | -35.2% [at 102 µM] | 
33 | COc1ccc2c(CC(=O)Nc3nnc(C4CC4)s3)coc2c1 | -40.9% | 
34 | Cc1ccc(C)c(-n2ccnc2SCC(N)=O)c1 | 23.6% [at 12.7 µM] | 
35 | COc1ccc(C2=NS(=O)(=O)N(C)C(C(=O)N(C)Cc3ccccc3)=C2)cc1 | 5.73% [at 12.7 µM] | 
36 | CCC(=O)c1ccc(OCC(O)CN2C(=O)NC(C)(C)C2=O)cc1 (stereo not drawn) | -1.44% [at 102 µM] | 
37 | COc1ccc(CCN(C(=O)COc2ccccc2)c2nc(-c3ccccc3)cs2)cc1OC | -1.75% | 
38 | S=C(Cc1ccc(Cl)cc1)N1CCOCC1 |  | 14.1 µM (active)
39 | CCOc1ccc(NC(=O)C2CCCN(C(=O)Nc3ccccc3)C2)cc1 (stereo not drawn) | -10.8% | 
40 | CCOc1ccc(CCNC(=O)c2csc3c2CCCCC3)cc1 | -6.99% | 
41 | Cc1ccccc1N1CCN(S(=O)(=O)c2ccc3ccccc3c2)CC1 | 14.6% [at 0.501 µM] | 
42 | FC(F)Oc1ccc(NC(=S)NCc2ccco2)cc1Cl |  | 50.1 µM (active)
43 | Cc1onc(-c2ccccc2)c1C(=O)NNC(=S)NC(=O)c1ccc(F)cc1 |  | 31.6 µM (active)
44 | CS(=O)(=O)Nc1ccc(C2=NN(S(C)(=O)=O)C(c3cccs3)C2)cc1 (stereo not drawn) | -27.8% [at 102 µM] | 
45 | COc1ccc(C)cc1NC(=O)COCc1cc(-c2cccs2)on1 | 8.56% | 
46 | CCOC(=O)c1sc2nc(CSCC(=O)OCc3ccc(C(=O)OC)o3)[nH]c(=O)c2c1C | -43.1% | 
47 | Cc1cccc(N=C2NN=C(c3c[nH]c4ccccc34)CS2)c1 | -32.2% | 
48 | Cc1cc(C)c(C#N)c(SCc2[nH]nc3c2C(c2ccccc2)C(C#N)=C(N)O3)n1 (stereo not drawn) |  | inactive
49 | COc1cccc(CNC(=O)Cn2ncn3c(cc4ccccc43)c2=O)c1 | -27.7% | 
50 | COc1ccc(-c2csc3ncnc(N4CCN(S(=O)(=O)c5cccc(F)c5)CC4)c23)cc1 | -11.1% [at 2.33 µM] | 

Row | SMILES | activity, negative = inhibition | Potency
51 | O=c1cc(CN2CCN(S(=O)(=O)/C=C/c3ccccc3)CC2)c2ccc(O)cc2o1 | 9.01% | 
52 | CCOc1ccccc1NC(=O)Cn1nnc(C(=O)Nc2ccc(C)c(C)c2)c1N | -6.58% | 
53 | COc1ccc2oc(C(=O)NCc3ccco3)c(C)c2c1 | -3.78% [at 102 µM] | 
54 | O=C(Nc1ccccc1N1CCCC1)c1ccc2ccccc2c1 |  | 44.7 µM (active)
55 | Cc1cc(=O)n(C)c(=O)n1CCCNc1ccccc1 |  | 15.8 µM (active)
56 | Cc1ccccc1CNC(=O)CCc1cn(Cc2ccccc2C)c2ccccc12 | -27.4% | 
57 | COc1cc(C(=O)OCc2ccc([N+](=O)[O-])cc2)cc(OC)c1OC | 14.7% [at 102 µM] | 
58 | CCC(CC)c1nnc(NC(=O)C2CCN(C(=O)c3ccco3)CC2)s1 |  | 3.98 µM (active)
59 | COC(=O)C(CC(=O)Nc1cc(C)ccc1C)Nc1ccccc1OC (stereo not drawn) | -11.9% [at 2.33 µM] | 
60 | Cc1ccc(C(=O)c2c(NC(=O)c3ccccc3)sc(C)c2C)cc1 |  | 8.91 µM (active)
61 | Cc1ccc(CS(=O)(=O)CCC(=O)NCc2ccc(F)cc2)cc1 | 0.73% [at 102 µM] | 
62 | CCn1nc(NC(=O)c2ccco2)c2cc3ccc(C)cc3nc21 |  | 50.1 µM (active)
63 | CCC(=O)c1ccc(OCC(=O)Nc2ccc(N3CCCCC3)cc2)cc1 | 13.1% [at 12.7 µM] | 
64 | Cn1nccc1C(=O)NC1CCCc2c1cnn2-c1ccccc1F (stereo not drawn) | 16.6% [at 0.501 µM] | 
65 | CC(C)(C)c1ccc(C(=O)NCC(c2ccco2)S(=O)(=O)c2ccc(F)cc2)cc1 (stereo not drawn) | -26.1% | 
66 | Cc1sc2ncnc(N3CCC(C(=O)NNC(=O)c4ccc(F)cc4)CC3)c2c1C | -33.1% | 
67 | CCN(CC)S(=O)(=O)c1ccc2c(c1)nc(CN(C)C(=O)Nc1ccc(Cl)cc1)n2C | 1.45% [at 12.7 µM] | 
68 | COc1cccc(C(=O)N2CCC(n3nccc3NC(=O)C3CCOC3)CC2)c1 (stereo not drawn) | -5.15% [at 0.501 µM] | 
69 | O=C(/C=C/c1ccc(Cl)cc1)Nc1ccc(S(=O)(=O)Nc2ncccn2)cc1 | 0.147% [at 102 µM] | 
70 | CC(C)(COC(=O)Nc1ccccc1)COC(=O)Nc1ccccc1 | -24.1% [at 2.33 µM] | 
71 | CN(Cc1ccccc1)C(=O)COc1ccccc1 | -14% | 
72 | CC(=O)Nc1ccc(S(=O)(=O)Nc2nccc(/C=C/c3ccccc3F)n2)cc1 | -3.27% [at 102 µM] | 
73 | CC(C)NC(=S)N1CCN(S(C)(=O)=O)CC1 | 11.9% | 
74 | CN(C(=O)CSc1nnc(-c2ccc3c(c2)OCO3)o1)C1CCS(=O)(=O)C1 (stereo not drawn) | 23.8% [at 12.7 µM] | 
75 | COc1cc(OC)cc(C(=O)NNC(=O)CNC(=O)c2ccc(Br)o2)c1 | -1.19% [at 102 µM] | 

Row | SMILES | activity, negative = inhibition | Potency
76 | CN(C)S(=O)(=O)c1cccc(NC(=O)Cc2ccsc2)c1 | -2.27% [at 102 µM] | 
77 | CCOc1ccc(CCNC(=O)CN(c2ccc(C)cc2)S(=O)(=O)N(C)C)cc1OCC | 5.66% | 
78 | Cc1ccc(/C([O-])=C(/C(=S)NCc2ccco2)[n+]2ccccc2)cc1[N+](=O)[O-] |  | 39.8 µM (active)
79 | O=C(CCN1CCN(C/C=C/c2ccccc2)CC1)Nc1cccc(F)c1 | -7.7% [at 102 µM] | 
80 | CC1(C)CC(=O)c2cnc3nc4ccccc4n3c2C1 |  | 17.8 µM (active)
81 | CC1CC(C)(C)CC2(C1)NC(=O)N(CC(=O)Nc1nccs1)C2=O (stereo not drawn) | 13.6% [at 0.501 µM] | 
82 | CCOc1ccc(S(=O)(=O)c2cn(Cc3ccccc3)c3ccc(OCC)cc3c2=O)cc1 | 4.03% | 
83 | COCCn1c(C)cc(C(=O)CSc2nnc(C3CC3)n2C2CC2)c1C | -12.5% [at 12.7 µM] | 
84 | CC1(c2ccc(Cl)cc2)NC(=O)N(CC(=O)c2ccc3c(c2)OCO3)C1=O (stereo not drawn) | -7.79% [at 102 µM] | 
85 | CCC1=NN2C(=N)/C(=C/c3cc(C)n(-c4ccccc4)c3C)C(=O)N=C2S1 | -24.1% [at 102 µM] | 
86 | COc1ccccc1-n1c(-c2ccc(C)cc2)cn2c3c(=O)n(C)c(=O)n(C)c3nc12 | -26.8% | 
87 | CC(=O)c1ccc(NC(=O)CSc2nc(-c3ccccc3F)nc3c2c(=O)n(C)c(=O)n3C)cc1 | 6.95% | 
88 | CCOC(CNC(=O)C(=O)NCC(c1ccco1)N1CCN(c2ccc(OC)cc2)CC1)OCC (stereo not drawn) |  | 79.4 µM (active)
89 | COc1cccc(CNC(=O)C2CCC(CNS(=O)(=O)c3cccs3)CC2)c1 (stereo not drawn) | -20% | 
90 | CCC1CCCCN1S(=O)(=O)c1ccc(NC(=O)c2cc(=O)c3ccccc3o2)cc1 (stereo not drawn) | 5.64% | 
91 | COc1cccc(-c2ccc3c(c2)S(=O)(=O)c2cccc(C(=O)O)c2C3=O)c1OC | -17.9% [at 0.501 µM] | 
92 | CCc1cc2c(cc3c(=O)n(CC(=O)NCc4cccc(Cl)c4)nc(CC)n32)s1 | -7.4% | 
93 | CC(C)Cn1c(N)c(C(=O)COC(=O)C2CCCN2C(=O)c2cccs2)c(=O)n(C)c1=O (stereo not drawn) | -29% | 
94 | CCc1ccc(NC(=O)COC(=O)c2cccs2)cc1 | -8.8% [at 102 µM] | 
95 | COc1ccc(CCNC(=O)c2ccc3c(c2)nc(C)n3-c2ccc(Br)cc2)cc1OC | -25.2% | 
96 | COCCCn1c(SCC(=O)Nc2ccccc2)nnc1-c1ccncc1 | 19.9% | 
97 | N#CCCN(C(=O)COC(=O)c1ccc(S(=O)(=O)N2CCCCCC2)cc1)c1ccccc1 | -22% | 
98 | O=C(/C=C/c1ccco1)NC(=S)N1CCCCC1 |  | 70.8 µM (active)
